Compound activity: PubChem BioAssay, several laboratories
WT yeast gro inh = growth inhibition of WT yeast, mitochondrial fusion screen; mitochondrial fusion phenotypic screen, WT strain; AID 1362; inhibition, % at 10 µM; hit rate 2.1% among 190,000; in the data active = inhibition above about 58%; tested in S. cerevisiae
RAM inhibit = inhibitors of the yeast RAM network. hit rate 1.8% among 190,000. inhibition, % at 50 µM. S. cerevisiae dse1pr::URA3 reporter, 5-FOA growth OD615, 2 d; analog-sensitive cbk1-as2 kinase mutant strain. AID 868;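 active = inhibition above a set limit, 3 SD over mean compound inhibition, cut at about 8.4% in these data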;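 also: inhibition rescues growth on 5-FOA so higher OD means more RAM inhibition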
L major viab = inhibitors of Leishmania major promastigote growth; inhibition, % at 10 µM; Leishmania major promastigotes, resazurin fluorescence viability; hit rate 9% among 200,000; in the data active = inhibition above about 50%;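 also: promastigotes grown with compound for 44 hours at 28 °C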
CHOP inh = CHOP inhibition in unfolded protein response; CHO-K1 CHOP-promoter luciferase, tunicamycin-induced, 15-18 h; inhibition, % at 10 µM; hit rate 3.8% among 220,000; AID 2732;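 active = compounds that reduced the stress-induced luciferase reporter signal by more than about 70% of percent inhibition, limit read from the data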
A number is an active result; - = inactive; . = no result shown. Sampled rows, rich in hits. Any-hit rate of the full collection: about 13%.

SMILES	WT yeast gro inh	RAM inhibit	L major viab	CHOP inh
COc1ccc(C2=NOC(Cn3c(Cc4ccc(Cl)cc4)nc4c3c(=O)n(C)c(=O)n4C)C2)cc1 (configuration not stated)	-	-	64	-
N#CC1=C(N)NC(SCC(=O)Nc2ccccc2)=C(C#N)C12CCCCC2	-	-	77	-
COc1ccccc1-c1nc(COc2ccc(Cl)cc2Cl)no1	.	.	.	-
COc1ccc(Cl)cc1C(=O)Nc1ccc(NC(=O)c2ccco2)cc1	-	-	-	-
CC(C)(C)C1CCC(C(=O)OCC(=O)N2CCOCC2)CC1 (configuration not stated)	-	-	-	-
COC(=O)C(C)Oc1ccc(-c2nccc(-c3cccs3)n2)cc1 (configuration not stated)	-	-	-	91
CCCCOc1ccc(CSCCNC(=S)Nc2ccccc2)cc1	-	-	-	-
CCC(CC)c1nc2ccccc2c(=O)[nH]1	-	-	-	-
COC(=O)Cc1ccc(NC(=S)NCCSc2ccc(C)cc2)cc1	68	-	-	-
OCCC1CN(Cc2ccc3c(c2)CCO3)CCN1Cc1ccc(F)cc1 (configuration not stated)	-	-	75.4	-
C=CCC(C=C)[N+]1(CC(=O)OC)CCCCC1 (configuration not stated)	-	-	-	-
O=C(C1=C[C@@H](c2ccc(C(F)(F)F)cc2)C[C@@H](OCc2ccc(CO)cc2)O1)N1CCN(Cc2ccc3c(c2)OCO3)CC1	-	-	56	-
COC(=O)CN(c1ccccc1)S(=O)(=O)c1ccccc1	-	.	-	.
CC(C)c1nc2ccc(Br)cn2c1NC1CCCC1	-	-	-	-
O=C(CCNc1ccc(F)cc1)c1ccco1	-	-	97	-
O=C(Nc1ccccc1)C1=C[C@H](c2coc3ccccc3c2=O)C[C@H](OCc2ccc(CO)cc2)O1	-	-	-	-
CCc1ccc(N2CC(C(=O)Nc3cc(C)on3)CC2=O)cc1 (configuration not stated)	-	-	-	-
CC1(C)CC(=O)C2=C(C1)Nc1ccccc1NC2c1cccnc1 (configuration not stated)	-	-	.	-
O=[N+]([O-])c1ccccc1N/N=C\c1ccccc1F	.	.	.	-
CCN(CC)CCNC(=O)c1cc2c(=O)n(C)c3ccccc3c2n1C	-	-	-	-
CNC(=O)c1ccccc1NC(=O)c1c(O)c2c([nH]c1=O)CCCC2	-	-	-	-
CC1CN(C(=O)N(C)C)CCN1C(=O)N(C)C (configuration not stated)	65.7	-	-	-
Oc1cccc2ccc(Nc3ccccn3)nc12	-	-	100	.
CCN(CC)c1ccc(CN2CCC(C(=O)NCc3ccc(C)cc3)CC2)cc1	-	-	-	-
CCOC(=O)N1CCN(C(=O)c2oc3ccc(S(=O)(=O)N4CCCCC4)cc3c2C)CC1	-	-	-	-
SMILES	WT yeast gro inh	RAM inhibit	L major viab	CHOP inh
Cc1cc(-c2nnc(SCC(=O)Nc3ccccc3C(F)(F)F)o2)c(C)n1-c1ccccc1	-	-	-	-
CN(C)C(=O)CSc1nnc(CCCCCNC(=O)OC(C)(C)C)o1	65	-	-	-
CCOc1ccc(/C=N/NC(=O)Cc2cccs2)cc1	.	.	.	-
CC1CCCC(C)N1C(=C(Cl)Cl)C(=C1SCCS1)[N+](=O)[O-] (configuration not stated)	-	8.8	-	-
Cc1ccc(C23CC4CC(CC(NC(=O)N5CCN(C)CC5)(C4)C2)C3)cc1	-	-	85	-
COc1cc(CN2CCN(Cc3ccc([N+](=O)[O-])cc3)CC2)c([N+](=O)[O-])cc1OC	-	-	68	-
CCN(CC)S(=O)(=O)c1cccc(C(=O)NC(Cc2c[nH]c3ccccc23)c2nnc3n2CCC3)c1 (configuration not stated)	-	-	63	-
CCOC(=O)C1C(=O)C=C(c2cccc(NS(C)(=O)=O)c2)CC1c1ccco1 (configuration not stated)	-	-	-	-
CCn1c2ccc(/C(C)=N\O)cc2c2cc(/C(C)=N\O)ccc21	-	-	54	-
CCOc1ccc(Nc2nc(NCC3CCCO3)c3ccccc3n2)cc1 (configuration not stated)	-	-	101	-
O=S(=O)(NC1CCCCC1Sc1ncccn1)c1ccccc1 (configuration not stated)	-	-	64.9	-
CCN(CC)c1ccc(NC(=O)CSc2nc3ccccc3c(=O)n2-c2cc(S(=O)(=O)N(C)C)ccc2C)cc1	-	-	99	-
Cc1ccc2nc(N(CCCN(C)C)C(=O)c3cc4ccccc4oc3=O)sc2c1	-	-	67	-
COC(=O)N/N=C(\C)c1ccc2ccccc2c1OC(F)F	-	-	56	-
COc1ccc(CC(=O)N(Cc2cc3cc(OC)ccc3[nH]c2=O)C(C)C)cc1	-	-	94	-
Cn1c(=O)oc2cc(S(=O)(=O)N3CCc4ccccc43)ccc21	.	.	.	-
O=C(c1ccccc1Cl)N1N=C(c2ccc(Br)cc2)CC1c1nc2ccccc2[nH]1 (configuration not stated)	73	-	-	-
O=C(CSc1ccc(Cl)cc1)Nc1ccc(N2CCN(c3ccccc3)CC2)c(F)c1	-	-	-	-
Cc1noc(C)c1S(=O)(=O)N(CC(=O)Nc1ccc2c(c1)OCO2)c1ccc(C(C)C)cc1	-	-	-	81
COC(=O)c1ccc(OC(=O)CCN2c3ccccc3Sc3ccccc32)cc1	61	11	-	-
CCOc1cc(C(=O)O/N=C(\N)c2ccc([N+](=O)[O-])cc2)cc(OCC)c1OCC	-	-	-	79
COc1cccc(-c2cc(C(=O)Nc3cc(OC)c(OC)c(OC)c3)no2)c1	-	-	51	.
S=C(NC1CCCC1)N1CCN(c2ccc(Cl)cc2)CC1	-	-	-	-
CCCc1sc(N/N=C/c2ccccn2)nc1-c1ccc(Br)cc1	64.8	-	96.5	-
O=C(CC1Nc2c3ccccc3nc(=S)n2C1=O)NC1CCCCC1 (configuration not stated)	-	-	-	-
SMILES	WT yeast gro inh	RAM inhibit	L major viab	CHOP inh
Cc1ccccc1NC(=S)N1CCC(NC(=O)c2ccco2)CC1	-	-	-	-
CN(C)CCNCCCOc1ccccc1-c1ccccc1	-	-	98.1	-
CCCCc1ccc(NS(=O)(=O)c2cccs2)cc1	-	-	-	-
O=C(COc1cccc2ccccc12)Nc1nc2ccccc2[nH]1	67	-	-	-
Cc1ccc(CSc2nc3ccsc3c(=O)n2Cc2ccccn2)cc1	59	-	67	-
CCOC(=O)c1c(NC(=O)c2ccccc2C)sc2c1CC(C)(C)OC2	-	8.8	72	-
Cn1c(/C(C#N)=C/c2ccncc2)nc2ccccc21	-	-	-	-
CN(C)CCNC(=O)c1cc2c(s1)-c1ccccc1OC2	-	-	91.3	-
COc1ccc(C(=O)N(Cc2ccco2)Cc2cccs2)c(O)c1	-	-	-	-
CCOC(=O)c1cnc2ccc(C)cc2c1Nc1ccc(N2CCOCC2)cc1	-	-	52	72
COc1ccc(C(=O)NCCn2cc(SCC(N)=O)c3ccccc32)cc1	.	.	.	-
Cc1ccc(NS(=O)(=O)c2ccc(Br)s2)nc1	-	-	-	-
